This is a sample that favours compounds with a hit; in the whole collection about 9.3% have one here.
Autofluor 339 – intrinsic fluorescence of library compounds, ex339/em460 – biochemical, MLSMR library, data from DPM-DC assay, artefact control, profiling panel; compound autofluorescence, ex339/em460 nm, NADH buffer; active compounds read high; 1 = no-compound wells, NADH background; fluorescence fold increase at 10 µM; actives 5.5% (n = 65,000);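 active = at 10 µM, mean starting fluorescence two-fold or more over control wells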;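 also: signal is the first read of a kinetic run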
NADH enzymes – inhibition of NAD/NADH coupling enzymes, library profiling; coupled PK/LDH NADH assays, four targets; actives 0.02% (n = 65,000); IC50, µM (doses to about 10 µM), without a hit: at the top dose inhibition;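 active = single-dose screening hits from any of four coupled enzyme assays that gave an IC50 when retested across doses; inconclusive = no clear call, values can overlap the other calls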;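 also: the DPM-DC format reads NADH fluorescence rather than 340 nm absorbance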
mHtt clearance – mutant huntingtin protein clearance. actives 0.42% (n = 47,000). AID 853. HeLa Exon1htt(103Q)mCFP, aggregate imaging; zero = plate's median compound well. inhibition, % at 1.5 µM;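 active = inhibition of aggregate fluorescence above about 70%, also judged a hit by eye on the cell image, limit read from the data, passing the limit was not always enough; inconclusive = no rule stated for this call; inactive = not judged a hit on image review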;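 also: cells exposed to compound for three days before fixation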
M1 antagonist – M1 muscarinic receptor (rat) antagonism. P08482. B-score at 10 µM. actives 3.4% (n = 64,000). AID 628. CHO-M1 cells, Fluo-4 calcium, ACh EC80 antagonist mode; active compounds read low;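 active = calcium fluorescence response, raw or row-and-column corrected B-score, differing from the plate sample mean either way at a set confidence level, mostly lower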
Target sequence (P08482 whole entry, looked up): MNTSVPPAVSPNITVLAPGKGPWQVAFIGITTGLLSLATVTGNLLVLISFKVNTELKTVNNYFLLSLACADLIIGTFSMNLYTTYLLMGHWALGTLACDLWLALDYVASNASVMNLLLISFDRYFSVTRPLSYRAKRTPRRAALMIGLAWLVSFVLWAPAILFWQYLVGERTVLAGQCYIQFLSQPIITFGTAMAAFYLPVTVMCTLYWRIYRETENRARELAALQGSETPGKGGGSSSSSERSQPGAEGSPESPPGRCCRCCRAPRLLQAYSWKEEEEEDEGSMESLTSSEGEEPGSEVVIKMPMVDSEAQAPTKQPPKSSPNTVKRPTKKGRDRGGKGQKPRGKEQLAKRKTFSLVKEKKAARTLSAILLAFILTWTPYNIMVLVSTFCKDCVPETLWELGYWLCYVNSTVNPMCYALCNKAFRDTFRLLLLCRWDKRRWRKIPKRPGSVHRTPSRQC
M1 ag – agonists of M1 muscarinic receptor; B-score at 10 µM; CHO-M1 cells, Fluo-4 calcium fluorescence, agonist mode; active compounds read high; actives 3% (n = 64,000);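 active = fluorescence rise, raw or as B-score row- and column-corrected plate score, outside the 99.7% band of its plate's samples, either direction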
Abs 340nm – compounds absorbing at 340 nm | compound absorbance at 340 nm, fold over control | fold change at 10 µM | 65,000 tested, under 10 active | AID 708;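 active = at 10 µM dose, initial 340 nm absorbance at least 2 fold that of control wells; inactive = change under 2 fold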;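 also: initial absorbance extrapolated from kinetic A340 decline of NADH oxidation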
M1 antag conf – confirmation of rat M1 muscarinic receptor antagonists | calcium response (max-min fluorescence) at 10 µM | CHO-M1 cells, Fluo-4 calcium, ACh EC80 antagonism; active compounds read low | shares compounds with M1 antagonist | actives 43% (n = 1,700);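 active = calcium response below the same-plate mean of wells given acetylcholine alone at its 80%-effect dose, minus 3 SD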;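 also: raw fluorescence intensity difference in arbitrary instrument units and not normalized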
mGluR4 antag – selectivity test for M1 antagonists: human mGluR4 receptor | shares compounds with M1 antagonist | CHO-mGluR4 calcium flux, Fluo-4 fluorescence, glutamate EC80; active compounds read low | fluorescence response (max-min) at 10 µM | actives 0.9% (n = 1,700);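 active = fluorescence response below the plate's average for near-maximal glutamate wells, less 3 SD of those wells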;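 also: raw unnormalized fluorescence span taken in the window right after glutamate addition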
* hit, by the source's call; ? = inconclusive; . = no result shown.

SMILES | Autofluor 339 | NADH enzymes | mHtt clearance | M1 antagonist | M1 ag | Abs 340nm | M1 antag conf | mGluR4 antag
CCCCOC(=O)c1cc(-c2ccc(/C=N/n3cnnc3)o2)ccc1Cl | . | . | -10 | . | . | . | . | .
COc1ccc(N2C(=O)CCC(C(=O)N3CCOCC3)C2c2ccc(F)cc2)cc1 (configuration not stated) | 1.1 | 2% | -36 | -3.1* | 0.46 | 1 | 542 | 227
COCCN(Cc1cc2cccc(C)c2n2nnnc12)C(=O)C(F)(F)F | 1.1 | 5% | 1 | 0.15 | 0.58 | 0.98 | . | .
CCN1CCN(c2nc3ccccc3nc2C(C#N)C(=O)OCc2ccccc2)CC1 (configuration not stated) | 1.5 | 6% | . | -0.93 | -2.7 | 1 | . | .
O=C(CSCc1ccc(F)cc1)N1CCN(c2ccccc2)CC1 | . | . | 3 | . | . | . | . | .
CCC1CCCCN1S(=O)(=O)c1ccc(C(=O)Nc2nnc(-c3ccccc3Cl)o2)cc1 (configuration not stated) | 1.3 | 5% | . | -0.11 | 0.061 | 1 | . | .
COc1ccc(-c2coc3cc4oc(=O)cc(C)c4cc23)cc1F | . | . | 34 | . | . | . | . | .
COCCCNc1nc2c(c(=O)[nH]c(=O)n2C)n1CC(O)COc1ccccc1C (configuration not stated) | 1.1 | 0% | -184 | -3.6* | -0.29 | 1.1 | 594 | 241
Cc1ccc(C(C(=O)NC2CCCC2)N2CCCCC2)cc1 (configuration not stated) | 1.1 | 2% | . | -3.5* | 0.85 | 1.1 | 468* | 229
C=CCN(c1ccccc1)S(=O)(=O)c1ccc2c(c1)oc(=O)n2C | 1.1 | 10% | -16 | -1.9 | -2 | 1 | . | .
CCCCn1c(C(C)NC(=O)CCC)nc2ccccc21 (configuration not stated) | 1.1 | 2% | . | -4.1* | 0.63 | 1 | 555 | 228
CC(=O)N1CCc2cc(Br)cc(S(=O)(=O)NCCCN3CCCC(C)C3)c21 (configuration not stated) | 1.1 | 3% | -71 | -0.43 | 0.32 | 0.99 | . | .
COc1ccc(C(=O)N2CCC(C(=O)Nc3ccccc3OC)CC2)cc1 | 1.1 | 7% | . | -5* | 0.19 | 0.99 | 644 | 249
CCc1ccc(-c2nc(CN3CCC(C(=O)N4CCN(c5ccccc5)CC4)CC3)c(C)o2)cc1 | 1 | 5% | . | -2.9* | 0.72 | 0.99 | 486* | 255
Cn1c(SCC(=O)N2CCCCC2)nc2c([nH]c3ccccc32)c1=O | 1.1 | 5% | . | -3.5* | 0.18 | 1.1 | 443* | 260
Cc1c(C(=O)OCC(=O)c2c(N)n(CC(C)C)c(=O)n(C)c2=O)oc2ccccc12 | 1.1 | 4% | -58 | . | . | 1.1 | . | .
CCOC(=O)c1sc(NC(=O)COC(=O)Cn2cnc3ccccc32)c(C(=O)OCC)c1C | 1 | 5% | . | -0.099 | 0.65 | 0.99 | . | .
O=C(Cn1nnc(-c2ccccc2F)n1)Nc1ccc(S(=O)(=O)NC2CCCC2)cc1 | 1 | 3% | -16 | . | . | 0.97 | . | .
Clc1ccc(OCc2nnc(SCCN3CCCCC3)n2Cc2ccco2)cc1 | 1.1 | 1% | . | -13* | 0.17 | 1 | 21* | 247
Cc1nnc(SCCn2c(N3CCCC(C)C3)nc3c2c(=O)n(C)c(=O)n3C)s1 (configuration not stated) | 1.1 | 1% | -65 | -2.4 | 0.14 | 1.1 | . | .
C=CC(C)Sc1nc2c(c(=O)n(C)c(=O)n2C)n1Cc1ccccc1Cl (configuration not stated) | 1.1 | 3% | . | -4.5* | 0.52 | 1 | 594 | 265
O=C(c1cnn2ccccc12)N(Cc1ccco1)C1CCCC1 | 1.1 | 4% | . | -4.6* | -0.077 | 1 | 396* | 243
CC1N(O)C(C)(C)C(c2ccccc2)=[N+]1[O-] (configuration not stated) | . | . | -7 | . | . | . | . | .
Cc1ccc(C)c(OCCCN2CCCC2)c1 | 1.1 | 4% | . | -3* | -1.8 | 1.1 | 511* | 265
COc1ccc(NC(=O)CSc2nnc(Cc3cccn3C)n2CCc2ccccc2)cc1OC | 1.2 | 1% | 31 | 0.54 | 0.82 | 0.99 | . | .
SMILES | Autofluor 339 | NADH enzymes | mHtt clearance | M1 antagonist | M1 ag | Abs 340nm | M1 antag conf | mGluR4 antag
CCOC(=O)C1=C(O)CCn2c1nc1ccccc12 | 0.99 | 2% | . | -2.3* | 0.086 | 1 | 640 | 233
Cc1oc2c(c1C(=O)NCc1ccccc1)CCCC2 | 1 | 2% | . | -3.7* | 0.37 | 1 | 643 | 188
COC(=O)c1sc(S(=O)(=O)N2CCCCC2)c(C(=O)OC)c1C | 1.1 | 3% | . | -4.5* | -0.044 | 1 | 248* | 200
Cc1c(N(C(=O)Nc2ccccc2)C2=NCC(C)S2)c(=O)n(-c2ccccc2)n1C (configuration not stated) | 1.1 | 5% | . | -4.4* | 0.66 | 1 | 604 | 242
CCCCOC(=O)Nc1cccc(C(C)=O)c1 | 1.1 | 6% | . | -4.8* | 0.3 | 1 | 625 | 269
CCN1CCN(c2ncc(C(=O)Nc3ccccc3C(=O)OC)c3ccccc23)CC1 | 1.5 | 11% | -28 | -14* | -1.8 | 1 | 166* | 203
Cc1ccc(-c2nc(CSCC(=O)NCCN3CCN(Cc4ccccc4)CC3)c(C)o2)cc1 | 1 | 4% | 13 | -5.3* | 0.019 | 1 | 423* | 253
CCOC(=O)c1c(C)[nH]c(NC(=O)N2CCOCC2)c1C | 1.1 | 4% | . | -0.12 | 0 | 1 | . | .
CCCn1c(SCc2cc(=O)[nH]c3ccccc23)nc2c1c(=O)n(C)c(=O)n2C | 1.1 | 10% | . | 0.32 | 0.2 | 1.1 | . | .
COc1ccc(OCC(=O)Nc2ccc(C)cc2)cc1 | 1 | 8% | -23 | -14* | -1 | 1 | 516 | 216
CCOC(=O)N1CCC(Nc2c(NCCCN(CC)c3cccc(C)c3)c(=O)c2=O)CC1 | 1.1 | 4% | -206 | 0.69 | 1.2 | 1 | . | .
COc1cccc(C(=O)Nc2cc(=O)n(C)c(=O)n2C)c1OC | 1 | 5% | 11 | -3.8* | -0.46 | 1.1 | 651 | 238
Cn1c(=O)[nH]c(=O)c2c1nc(NCCCO)n2CCCc1ccccc1 | 1 | 4% | . | -0.31 | -0.013 | 0.99 | . | .
CCC1(C)Cc2c(sc3c2c(=O)n(C)c2nnc(SCCc4ccccc4)n32)CO1 (configuration not stated) | 1.1 | 5% | . | -3.1* | -1 | 1 | 489* | 244
Cc1ccc2c(CC(=O)Nc3ccc(N4CCN(C)CC4)cc3C)coc2c1 | 1.1 | 4% | . | -3.2* | -1.4 | 0.99 | 334* | 247
